The results in this text go back to ChEMBL document CHEMBL3988442, “University of Dundee, Small-Polar-MMV Screening Library” (2021).

The test addresses AMP-activated protein kinase, AMPK (Homo sapiens) (UniProt P54646+O43741+P54619+Q9UGJ0+Q9Y478+Q13131+Q9UGI9). The test can be described thus: AMP-dependent Kinase enzyme assay. An in vitro enzyme assay that detects ADP turnover that is directly proportional to AMPK activity. This uses naive AMPK that is activated during the assay with MK-8722. The class given is functional. Details: scale not given: direction of the effect not stated beside the values. Particulars: 30 µM.
`O=C(CN1CCC(c2nnc(C(F)(F)F)o2)CC1)NCc1ccccc1`: the Percent Effect turned out to be 0.729%.

With `N#CC1(NC(=O)c2c(F)ccc(OC(F)F)c2F)CCOCC1`, the Percent Effect is -2.32%.

In the case of `CCCC(=O)Nc1cnn(CC(=O)Nc2ccc(SC)cc2)c1`, the Percent Effect was -33.2%.

Consider `CCN1CC2(CCN(CC3COCCO3)CC2)OC1=O` (stereo not given), for which the Percent Effect was -1.21%.

As to `CCCn1nnnc1CN(CC)CC1COc2ccccc2O1` (stereo not given), the Percent Effect worked out at 1.1%.

Consider `O=C(CCCn1cccn1)N1CCCC(n2cncn2)C1` (stereo not given), for which the Percent Effect was 5.88%.

Consider `COc1c(F)cc(NC(=O)N2CCC(CSC)C2)cc1F` (stereo not given), for which the Percent Effect was 2.71%.

On to `CN(C)Cc1cccc(-c2cccnc2C(=O)NCC2CC2)c1`, for which the Percent Effect amounted to 20.3%.

With `CN(Cc1ccccc1)S(=O)(=O)N1C[C@H](C2CC2)[C@@H](N)C1`, the Percent Effect is -0.41%.

For `Cc1cc(=O)[nH]c(-n2nc(-c3cccs3)cc2N)n1`, the Percent Effect is -13.8%.

Take `CCOC(=O)C1(NCC(=O)Nc2cc(C)ccc2OC)CCCC1`: the Percent Effect was found to be 0.781%.

For `Cc1nc(CNCc2ccc(OC34CCCN(CC3)C4)cc2)n[nH]1` (stereo not given), the Percent Effect is -5.44%.

With `CN(C)Cc1ccc(C(=O)N2CCCC(COc3ccc(F)cc3)C2)o1` (stereo not given), the Percent Effect came out at 7.84%.

As for `CN1CCC(c2n[nH]c(=O)n2-c2cccc(Cl)c2)CC1`, the Percent Effect was 65.1%.

On to `OCC1(NCc2cccc(-n3cccn3)c2)CCOCC1`, for which the Percent Effect was -1.31%.

Take `O=C(Cc1ccccc1Cl)Nc1cc(N2CCCC2)ncn1`: the Percent Effect amounted to 0.395%.

In the case of `CCn1cnnc1CCNc1nc(C)cc(C)c1C#N`, the Percent Effect was -7.29%.

Take `c1ccc2c(NC3CCc4ncnn4C3)ncnc2c1` (stereo not given): the Percent Effect amounted to 2.92%.

For the compound `CCc1ccsc1C(=O)NC(C#N)CC` (stereo not given), the Percent Effect was 2.87%.

With `c1ccc(CCCn2ccnc2-c2cn(C3CCNCC3)nn2)nc1`, the Percent Effect is -13.8%.

As for `CC(C)(C)C(NC(=O)CCCS(C)(=O)=O)c1ccc(F)cc1F` (stereo not given), the Percent Effect was 7.18%.

Turning to `Cc1nccn1[C@@H]1CC[C@@H](N(C)S(=O)(=O)c2cccc(F)c2)[C@H]1O`, the Percent Effect stood at 28.1%.

In the case of `Cc1ncn(CCNC(=O)Nc2ccc(OC(F)(F)F)cc2)c(=O)c1C`, the Percent Effect came to 2.14%.

For `c1cnc(N2CCC(OCC3CCCCO3)CC2)nc1` (stereo not given), the Percent Effect was 2.8%.

`CCN(CC)S(=O)(=O)c1ccc(NC(=O)C(C)(C)C)cc1`: the Percent Effect came to 3.46%.

Turning to `CN(C)CC(=O)N1CCN(c2cc(N3CCCC3CO)ncn2)CC1` (stereo not given), the Percent Effect is -7.31%.

Regarding `O=C(CCN1CCOCC1)Nc1cccc(CNCc2ccsc2)c1`, the Percent Effect was -5.46%.

In the case of `Cn1ccc(C(=O)N2CCCC2c2cc(CCO)[nH]n2)n1` (stereo not given), the Percent Effect came out at 21.2%.

In the case of `Cc1sc2ncnc(N3CCCC3Cn3cccn3)c2c1C` (stereo not given), the Percent Effect stood at 3.42%.

In the case of `CO[C@@H]1CC[C@@H](NC(=O)CCc2ccc(Cl)cc2)[C@H]1O`, the Percent Effect was 8.1%.

In the case of `CCCN1CCC(CC(=O)NCCc2nc(C)cc(C)n2)CC1`, the Percent Effect came to 6.07%.

`NS(=O)(=O)c1ccc(N2CCN(CCCc3cn[nH]c3)CC2)cc1`: the Percent Effect is -5.73%.

On to `CCn1cc(NC(=O)c2cccc(CN3C[C@@H](C)O[C@@H](C)C3)c2)nn1`, for which the Percent Effect came to 1.85%.

Consider `CN(CCc1noc(C2CC2)n1)C(=O)C1(N2CCCC2)CCCC1`, for which the Percent Effect is -3.61%.

As to `CC(C(=O)NCc1ccc2c(c1)OCCO2)n1cncn1` (stereo not given), the Percent Effect was -8.38%.

Take `Cc1cccc(C(C(=O)NC(C)(C)CN2CCCC2)N(C)C)c1` (stereo not given): the Percent Effect is -15.9%.

Consider `COCCOc1cccc(CNCc2ccc(-n3cncn3)nc2)c1`, for which the Percent Effect was 3.28%.

For `Cn1nc2c(c1NC(=O)c1ccc(Cl)s1)CCC2`, the Percent Effect was 0.899%.

As to `CS(=O)(=O)N1CCN(c2cc(N3CCCC3CO)ncn2)CC1` (stereo not given), the Percent Effect was -5.51%.

Take `O=C(NCc1nnc2n1CCCC2)c1ccc(C2CCCO2)s1` (stereo not given): the Percent Effect is -8.64%.
